In PubChem BioAssay (NCATS):
Unmarked numbers belong to inactive results. The call rests on the fitted dose curve; in most records, active means well fitted curve in the direction sought with a large enough effect; inconclusive means small, poorly fitted or top-dose-only effect, or another doubt; inactive means no such curve, though single readings can be large; an effect the other way counts as inactive or inconclusive.

Each compound was assayed against Alpha-galactosidase (Coffea arabica) (UniProt Q42656) (assay: Counterscreen for Glucocerebrosidase Inhibitors: qHTS Assay for Coffee Bean alpha-Galactosidase at pH 4.5 (AID 957;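 further: plate controls were enzyme alone for no effect and no enzyme for full effect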)). Details: purified coffee bean alpha-galactosidase, fluorogenic substrate; series mostly up to 76.9 µM; activity change, negative = inhibition: at the top concentration.
Method in brief: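 Quantitative HTS of compounds (0.7 nM to 77 uM) against coffee bean alpha-galactosidase at pH 4.5, measuring 4-methylumbelliferone fluorescence released from 80 uM substrate.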

Alpha-galactosidase (Coffea arabica), sequence (Q42656 whole entry, looked up): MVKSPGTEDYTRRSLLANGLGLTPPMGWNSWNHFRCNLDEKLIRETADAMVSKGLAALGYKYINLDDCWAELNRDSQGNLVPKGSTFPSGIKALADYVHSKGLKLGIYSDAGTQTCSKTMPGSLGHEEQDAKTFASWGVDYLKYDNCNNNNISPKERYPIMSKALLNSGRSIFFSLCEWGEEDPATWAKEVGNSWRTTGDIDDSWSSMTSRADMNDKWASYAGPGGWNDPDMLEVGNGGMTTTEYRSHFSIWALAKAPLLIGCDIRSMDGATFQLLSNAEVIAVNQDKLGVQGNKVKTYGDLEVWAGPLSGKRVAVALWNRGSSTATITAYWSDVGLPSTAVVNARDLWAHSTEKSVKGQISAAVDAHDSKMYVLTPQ

SMILES	activity change, negative = inhibition
C=C[C@H](N)CCC(=O)O	-1.09%
CN1C(=O)CC[C@@H]1c1cccnc1	0.0171%
C/C=C1\C(=O)C[C@@H]2[C@@H]3CCC4=CC(=O)CC[C@@]4(C)[C@H]3CC[C@@]12C	-0.685%
CC[C@@H]1CN2CCc3cc(OC)c(OC)cc3[C@H]2C[C@@H]1C[C@@H]1NCCc2cc(OC)c(OC)cc21	-1%
COc1ccc2c(c1)CCC1C2CC[C@]2(C)[C@H](NCCCCCCN3C(=O)C=CC3=O)CC[C@@H]12 (stereo not given in full)	2.09%
C[C@@H]1C[C@@H]2[C@H]3CCC4=CC(=O)C=C[C@]4(C)[C@]3(F)[C@@H](O)C[C@@]2(C)[C@@]1(O)C(=O)CO	-0.934%
CO/N=C(\C(=O)N[C@@H]1C(=O)N2C(C(=O)O)=C(CSc3nc(=O)c(O)nn3C)CS[C@@H]12)c1csc(N)n1	5.14%
N[C@H](C(=O)N[C@@H]1C(=O)N2C(C(=O)O)=C(Cl)CS[C@@H]12)c1ccccc1	-2.31%
CCCCCCCCCC(=O)N[C@@H](CN1CCOCC1)[C@@H](O)c1ccccc1	-6.72%
S=C(Nc1ccccc1)Nc1nccs1	-0.585%
CC(C)[C@H]1C(=O)C(C(N)=O)=C(O)[C@]2(O)C(=O)C3=C(O)c4c(O)ccc(N(C)C)c4C[C@H]3C[C@@H]12	-1.93%
COc1cccc(OC)c1OCCNC[C@@H]1CSc2ccccc2O1	-3.04%
CN(C)c1ccc(/C=C2/C(=O)Nc3ccccc32)cc1	-11.7%
N=c1ccn2c(n1)O[C@@H]1[C@@H](O)[C@H](CO)O[C@H]12	-3.58%
CC(C)[C@@H]1NC(=O)[C@H](CCCCN)NC(=O)[C@H](Cc2c[nH]c3ccccc23)NC(=O)[C@H](Cc2ccc(O)cc2)NC(=O)[C@H](C)N(C)C(=O)[C@H](Cc2ccccc2)NC1=O	-0.755%
N[C@H](CCC(=O)N[C@H](CSN=O)C(=O)NCC(=O)O)C(=O)O	0.133%
CCN1CCC[C@@H]1CNC(=O)c1cc(S(N)(=O)=O)ccc1OC	2.27%
O=C1CC[C@H](N2C(=O)c3ccccc3C2=O)C(=O)N1	0.169%
Nc1nc(Cl)nc2c1ncn2[C@@H]1O[C@@H](CO)[C@@H](O)[C@H]1O	3.06%
CCOC(=O)C1=C(C)NC(C)=C(C(=O)OC)[C@H]1c1cccc([N+](=O)[O-])c1	-8.3%
CC(=O)O[C@@H]1[C@H]([N+]2(C)CCCCC2)C[C@@H]2[C@@H]3CC[C@@H]4C[C@@H](OC(C)=O)[C@H]([N+]5(C)CCCCC5)C[C@@]4(C)[C@H]3CC[C@]21C	-0.915%
C[C@@](N)(C(=O)O)c1ccc(C(=O)O)cc1	1.08%
CC1(C)CCC(NC(=O)[C@H](N)CCC(=O)O)CC1	1.69%
COc1ccccc1OC[C@H](O)CN1CCN(CC(=O)Nc2c(C)cccc2C)CC1	-2.65%

Each compound was assayed against Alpha-galactosidase (Coffea arabica) (UniProt Q42656) (assay: Counterscreen for Glucocerebrosidase Inhibitors: qHTS Assay for Coffee Bean alpha-Galactosidase at pH 5.9 (AID 998;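 further: plate controls were uninhibited enzyme for no effect and no-enzyme basal signal for full effect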)). Details: coffee bean alpha-galactosidase enzyme assay; series mostly up to 76.9 µM; activity, negative = inhibition: at the top concentration.
Method in brief: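 In 50 mM citric acid pH 5.9 with 0.005% Tween-20, coffee bean enzyme hydrolyses 80 uM 4-MU alpha-D-galactopyranoside over 20 min at RT. Activity is normalized to controls; AC50 comes from Hill-modelled concentration-response data.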

SMILES	activity, negative = inhibition
CC[C@@H]1CN2CCc3cc(OC)c(OC)cc3[C@H]2C[C@@H]1C[C@@H]1NCCc2cc(OC)c(OC)cc21	-0.0024%
COc1ccc2c(c1)CCC1C2CC[C@]2(C)[C@H](NCCCCCCN3C(=O)C=CC3=O)CC[C@@H]12 (stereo not given in full)	0.514%
Cc1ccc(C(=O)O[C@@H](C(=O)O)[C@@H](OC(=O)c2ccc(C)cc2)C(=O)O)cc1 (tested in a mixture with another compound)	2.36%
CC(C)[C@@H]1NC(=O)[C@H](CCCCN)NC(=O)[C@H](Cc2c[nH]c3ccccc23)NC(=O)[C@H](Cc2ccc(O)cc2)NC(=O)[C@H](C)N(C)C(=O)[C@H](Cc2ccccc2)NC1=O	-0.162%
N[C@H](CCC(=O)N[C@H](CSN=O)C(=O)NCC(=O)O)C(=O)O	-2.09%
CC(=O)O[C@@H]1[C@H]([N+]2(C)CCCCC2)C[C@@H]2[C@@H]3CC[C@@H]4C[C@@H](OC(C)=O)[C@H]([N+]5(C)CCCCC5)C[C@@]4(C)[C@H]3CC[C@]21C	-0.969%
